Our source for the Potency values is PubChem BioAssay AID1347048 (National Center for Advancing Translational Sciences (NCATS), 2019).

Screen size: about 76,000 compounds; about 1,200 (1.6%) were called active. Entries that show only a call come without a potency. About 4% were inconclusive and are not listed. The call rests on the fitted dose curve. Only a selection was taken, and actives are over-represented in it overall.
Potency means the concentration at half of the fitted maximal effect.

For the test, the target named is Atrial natriuretic peptide receptor 1 (Homo sapiens) (UniProt P16066). Put plainly: Natriuretic polypeptide receptor (hNpr1) antagonism - Primary qHTS. Further: nearly all actives have a fitted effect of over 60% in size. As to conditions: HEK293 hNpr1 GloSensor cGMP, ANP-stimulated luminescence; series mostly up to 46.3 µM. In short, it runs like this: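 HEK293 cells stably expressing human Npr1 and cGMP GloSensor pGS-40F, loaded 2 h with 2% GloSensor reagent, given compound 30 min at room temperature. Luminescence read before and 20 min after 0.1 nM hNppA.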
Atrial natriuretic peptide receptor 1 (Homo sapiens), sequence (P16066 whole entry, looked up): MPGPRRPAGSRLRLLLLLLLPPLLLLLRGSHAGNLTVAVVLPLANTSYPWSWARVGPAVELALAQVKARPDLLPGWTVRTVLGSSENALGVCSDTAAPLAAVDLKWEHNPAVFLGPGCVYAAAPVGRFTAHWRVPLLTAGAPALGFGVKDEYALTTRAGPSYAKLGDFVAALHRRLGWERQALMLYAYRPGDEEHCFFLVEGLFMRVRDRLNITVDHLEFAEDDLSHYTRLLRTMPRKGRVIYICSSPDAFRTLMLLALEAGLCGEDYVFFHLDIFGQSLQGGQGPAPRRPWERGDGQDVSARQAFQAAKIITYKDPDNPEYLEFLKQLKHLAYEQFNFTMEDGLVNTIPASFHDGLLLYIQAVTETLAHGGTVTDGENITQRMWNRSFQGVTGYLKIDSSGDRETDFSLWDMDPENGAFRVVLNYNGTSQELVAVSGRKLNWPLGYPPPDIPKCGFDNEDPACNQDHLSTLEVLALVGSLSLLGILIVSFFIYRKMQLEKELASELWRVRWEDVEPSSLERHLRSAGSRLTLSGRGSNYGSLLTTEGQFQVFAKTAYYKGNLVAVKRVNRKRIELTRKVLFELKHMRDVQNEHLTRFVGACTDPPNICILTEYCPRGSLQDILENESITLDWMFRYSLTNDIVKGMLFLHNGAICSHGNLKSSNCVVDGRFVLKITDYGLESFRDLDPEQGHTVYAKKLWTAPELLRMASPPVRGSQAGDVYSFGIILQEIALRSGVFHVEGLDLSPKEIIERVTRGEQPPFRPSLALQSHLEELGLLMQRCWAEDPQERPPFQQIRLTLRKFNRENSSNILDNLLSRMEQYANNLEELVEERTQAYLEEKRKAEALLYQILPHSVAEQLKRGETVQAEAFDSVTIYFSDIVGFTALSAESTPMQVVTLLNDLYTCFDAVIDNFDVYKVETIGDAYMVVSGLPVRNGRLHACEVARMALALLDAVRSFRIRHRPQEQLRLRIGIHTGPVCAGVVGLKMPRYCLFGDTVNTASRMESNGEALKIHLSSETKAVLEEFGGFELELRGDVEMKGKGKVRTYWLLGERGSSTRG
For orientation: In qHTS, concentration-response curves come from the screen itself.
In the case of `O=C(Cn1nc2n(c1=O)CCCC2)Nc1ccc(Cl)cc1`, the Potency entry was “inactive”.
Turning to `COc1ccc2[nH]c3c(c2c1)CCNC31CCN(C(=O)c2cc(C)n(C)n2)CC1`, the Potency entry was “inactive”.
As for `COc1cccc(CNC(=O)Cn2c(N(C)Cc3ccccc3)nc(C)cc2=O)c1OC`, the Potency is 15.8 µM (active).
Take `CC1(COCC2CC2)COc2ccc(C(=O)NCc3cccnc3)cc2N1` (centres undefined): the Potency result was “inactive”.
Take `Cc1nc(CCNS(=O)(=O)c2ccc(Cl)cc2)no1`: the Potency result is “inactive”.
The same measure for `c1ccc(CO[C@@H]2CO[C@H]3[C@@H]2OC[C@@H]3n2nnnc2SCc2ccco2)cc1`: 22.4 µM (active); for `NC(=O)C1CCCN(CC(=O)Nc2nc3ccccc3[nH]2)C1` (centres undefined): “inactive”; for `COc1ccc(OCC2(C)COc3ccc(C(=O)NC4CCOCC4)cc3N2)cc1` (centres undefined): “inactive”.
The same measure for `COc1ccc(C(=O)Nc2cccc(-c3nnc4n3CCCC4)c2)cc1`: “inactive”.
Take `COc1ccc(CNC(=O)c2cccc3c2CCN3C(=O)c2ccc(F)cc2)cc1OC`: the Potency was 8.91 µM (active).
`CCOc1ccc(CC(=O)N2CCC(Cc3nc(-c4cnccn4)no3)CC2)cc1`: the Potency entry was “inactive”.
The same measure for `COc1ccc(C(=O)N[C@H]2C[C@@H](c3nc(-c4ccc(OC)cc4)no3)N(C)C2)cc1`: “inactive”; for `CC(C)(Oc1nn(CC2CCOCC2)c2ccccc12)C(=O)NCc1ccccc1`: “inactive”.
With `Cc1c(Cl)c(C(=O)N2C[C@@H](CN3CCCN(C)CC3)[C@@H](CO)C2)nn1C`, the Potency result is “inactive”.
`COc1ccc(-c2[nH]nc3ncc(C(=O)Nc4ccccc4)nc23)c(C)c1`: the Potency entry is “inactive”.
Take `CCCCSc1nc(N)cc(N2CCCC(OCc3cccnc3)C2)n1` (centres undefined): the Potency result is “inactive”.
As to `COc1ccccc1Nc1cnc2ccc(N(C)Cc3cccnc3)nn12`, the Potency was 25.1 µM (active).
On to `COc1ccc(NC(=O)N[C@@H]2C=C[C@@H](c3c(C)nn(-c4ccc(C(C)(C)C)cc4)c3C)C2)cc1`, for which the Potency result was “inactive”.
Regarding `O=C(C1CCCC1)N1CCC2(CCCCO2)CC1`, the Potency result is “inactive”.
Take `CC(C)(C)C(=O)N1CC[C@@H](CC(=O)O)[C@@H](CCN2CCN(c3cccc(C(F)(F)F)c3)CC2)C1`: the Potency entry is “inactive”.
As to `COc1ccc(C(=O)N2CCC(Cc3nc(-c4cnccn4)no3)CC2)cc1`, the Potency result was “inactive”.
For `COc1ccc(-c2noc(CC3CCN(C(=O)Cc4ccc(OC)c(OC)c4)CC3)n2)cc1`, the Potency was 2.82 µM (active).
Take `CN(C)c1ccc(C(=O)NCc2nnc3cc(-c4nc(C5CC5)no4)ccn23)cc1`: the Potency result is “inactive”.
Consider `O=C(CCC[C@H]1NC[C@@H]2C[C@H]1CN(Cc1ccccc1)C2)NCC1CC1`, for which the Potency result was “inactive”.
Turning to `Cc1cc(N2CCCC(Cn3cc(Cc4ccccc4)nn3)C2)nc(N)n1` (centres undefined), the Potency is 7.94 µM (active).
For `O=C(c1nc2ccccc2[nH]1)N1CCNc2cnc(Nc3ccc(-n4ccnc4)cc3)nc2C1`, the Potency result is “inactive”.
With `COc1ccc(-c2ncc3c(n2)OCCN(Cc2ccccc2)C3=O)cn1`, the Potency result was “inactive”.
The same measure for `CC(C)CCN1CCC2(CC1)C(=O)NCN2Cc1ccc(Cl)cc1`: “inactive”.
`O=c1[nH]nc2n1CCCC2`: the Potency result is “inactive”.
The same measure for `O=C(Nc1ccccc1)O[C@@H]1CO[C@H]2[C@@H]1OC[C@@H]2NS(=O)(=O)c1cccc2cccnc12`: “inactive”; for `O[C@H]1CC[C@@H](Cc2cc(-c3ccccc3)on2)O[C@@H]1CNCc1ccccc1`: “inactive”; for `COC(=O)c1c(NC(C)=O)c2cc(NC3CCCCCC3)cnc2n1CC1CCCO1` (centres undefined): “inactive”.
For `Cc1nn(-c2cccc(Br)c2)c(C)c1[C@@H]1C=C[C@@H](NC(=O)CC2(CC(=O)O)CCCC2)C1`, the Potency entry was “inactive”.
Regarding `O=C(c1ccncc1)N1CCC(Cc2noc(C3CC3)n2)C1` (centres undefined), the Potency result was “inactive”.
For the compound `CCOc1ccccc1C(=O)N1CCC(c2n[nH]c(=O)n2-c2ccc(C)cc2)CC1`, the Potency entry was “inactive”.
On to `COCC(=O)NC[C@H]1O[C@@H](CO)[C@@H](O)[C@H]1N1CCN(c2ccc(F)cc2)CC1`, for which the Potency result was “inactive”.
`Cc1ccc2nc(C3CCCN(Cc4ccc(C#N)cc4)C3)[nH]c(=O)c2c1` (centres undefined): the Potency was 14.1 µM (active).
The same measure for `Cc1ccc(NC(=O)Cn2ccn3nc4c(c3c2=O)CC(C)CC4)cc1Cl` (centres undefined): “inactive”; for `O=C1CCCCCN1C1CCN(Cc2ccc(C(F)(F)F)cc2)CC1`: “inactive”; for `O=C(c1ccc2c(c1)OCO2)N1CCC2(CC1)CN(c1ccncn1)CC2CO` (centres undefined): “inactive”.
Consider `COc1ccc(OCC2(C)COc3ccc(C(=O)Nc4cccnc4)cc3N2)cc1` (centres undefined), for which the Potency was 25.1 µM (active).
Turning to `Cc1nn2c(c1-c1ccccc1-c1ccccc1)N(C(=O)CN1CCOCC1)CCC2`, the Potency entry is “inactive”.
The same measure for `Cc1noc(C)c1-c1cc(-c2cncnc2)cn2cncc12`: “inactive”; for `O=C(NC1CCCC1)N1CCCC(c2noc(COc3ccccc3)n2)C1` (centres undefined): “inactive”.
On to `O=c1c2c(n(Cc3ccccc3)n1-c1ccccc1)CN(Cc1ccn[nH]1)CC2`, for which the Potency result is “inactive”.
The same measure for `COc1cc(OC)cc(C(=O)N2CCCC(n3cc(-c4nc(C(C)C)no4)nn3)C2)c1` (centres undefined): “inactive”; for `O=C(c1ccno1)N1C[C@@H]2OCC(=O)N(c3ccccc3)[C@@H]2C1`: “inactive”.
On to `COc1ccc(CNC(=O)c2cc3c(s2)CN(C2CC2)C3)cc1OC`, for which the Potency entry was “inactive”.
The same measure for `COCCOC1CCN(C(=O)c2[nH]nc3c2COc2ccccc2-3)CC1`: “inactive”.
Take `O=C1c2cnc(-c3ccc(O)c(F)c3)nc2OCCN1Cc1ccccc1`: the Potency entry is “inactive”.
As for `O=C(c1cccc(O)c1)N1CCNc2cnc(Nc3cccc(F)c3)nc2C1`, the Potency was 22.4 µM (active).
For `COc1ccccc1CNC(=O)CN1CCCC(CO)(CC2CC2)C1` (centres undefined), the Potency result is “inactive”.
With `O=C(c1ccc(-c2ccc(N3CCCCC3)nc2)cc1)N1CCOCC1`, the Potency result is “inactive”.
For the compound `O=C(c1ccc2cc[nH]c2c1)N1CCC2(CC1)N=C(c1ccc(Cl)cc1)NO2`, the Potency was 11.2 µM (active).
Turning to `Cc1nn(-c2cccc(Br)c2)c(C)c1[C@@H]1C=C[C@@H](NS(=O)(=O)c2ccccc2)C1`, the Potency result is “inactive”.
With `COCC1CN(C(C)=O)CC12CCN(Cc1ccccc1OC)CC2` (centres undefined), the Potency entry is “inactive”.
Regarding `CC(C)CCNC(=O)CCN(CC(C)C)C(=O)c1ccoc1`, the Potency entry was “inactive”.
Consider `O=C(Nc1ccc(Oc2ccccc2)cc1)O[C@@H]1CO[C@H]2[C@@H]1OC[C@@H]2NCC1CC1`, for which the Potency entry is “inactive”.
`O=C(c1cc(F)ccc1Cl)N1CCN(c2cc(-c3ccc(F)cc3)[nH]n2)CC1`: the Potency was 17.8 µM (active).
The same measure for `CCCN1C(=O)Cc2ccccc2C1C(=O)NCc1cccc(OC)c1OC` (centres undefined): “inactive”; for `COc1ccc(CNC(=O)c2cc3n(n2)CC(c2ccc4c(c2)OCO4)OC3)c(OC)c1` (centres undefined): “inactive”; for `Cc1ccoc1C(=O)N1CCC(C2CCN(Cc3cccc(F)c3F)CC2)C1` (centres undefined): “inactive”.
The same measure for `O=C(Cc1ccc(F)cc1)N1CCCC(c2nn(-c3ccc(Cl)cc3)c(=O)[nH]2)C1` (centres undefined): “inactive”; for `COc1cccc(N2CC3(COCC2=O)CN(c2ccc(C(F)(F)F)cn2)C3)n1`: “inactive”.
Consider `Cc1ncsc1C(=O)N1CCc2c(n(Cc3ccccc3)n(-c3ccccc3)c2=O)C1`, for which the Potency entry was “inactive”.
Regarding `COc1ccc(NC(=O)c2ccc3c(c2)N(C(=O)c2ccc(F)cc2)CC3)c(C)c1`, the Potency result is “inactive”.
The same measure for `COc1ccc(CN2CCN(c3noc(C(C)C)n3)CC2CCO)cc1C` (centres undefined): “inactive”; for `Cc1cccc(C(=O)N2CC(Oc3cccc(-c4nc(-c5ccccc5)no4)c3)C2)c1`: “inactive”; for `O=C([C@H]1CCC[C@H](O)C1)N(CCC1=CCCCC1)Cc1ccccc1`: “inactive”.
As for `Cc1ccc(OCc2nc(C3CCN(C(=O)c4c5c(nc6ccccc46)CCCC5)CC3)no2)cc1`, the Potency result was “inactive”.
The same measure for `O=C(NCc1nnc2cc(-c3nc(C4CC4)no3)ccn12)c1ccc(F)cc1Cl`: 7.08 µM (active).
Consider `CN(C)c1cccc(-c2cn(C)c(=O)n3cc(COc4ccc(Cl)cc4)nc23)c1`, for which the Potency entry was “inactive”.
Regarding `CN(C)Cc1nnc(C2CC(NC(=O)c3cn4cccnc4n3)C2)n1C` (centres undefined), the Potency entry is “inactive”.
As for `O=C(c1nc2c(o1)CCN(Cc1ccccc1F)CC2)N1CCOCC1`, the Potency entry is “inactive”.
On to `COCCNC(=O)Cc1c[nH]c2ncc(-c3cccnc3OC)cc12`, for which the Potency result is “inactive”.
The same measure for `Cc1ccc(C(=O)N2CCC3(CC2)CC(=O)c2ccccc2O3)cc1`: “inactive”.
The same measure for `Oc1ccc(-c2ccc(-c3nc(CCc4ccccc4)no3)cn2)cc1`: “inactive”; for `Cc1nn(Cc2ccccc2)c(C)c1[C@@H]1C=C[C@@H](NC(=O)NC(C)C)C1`: “inactive”; for `O=C(c1ccnc(-c2nnc3ccc(N4CCOCC4)nn23)c1)N1CCCCC1`: “inactive”.
Turning to `COc1cccc(NC(=O)Cn2c(N(C)Cc3ccccc3)nc(C)cc2=O)c1`, the Potency is 10 µM (active).
On to `CCn1ncc(N2CCC(NC(=O)c3ccccc3OC)CC2)cc1=O`, for which the Potency entry is “inactive”.
Take `COc1ccc(Cl)cc1-c1ccc2c(c1)C(=O)N1CCN(C(C)=O)C[C@@H]1C(=O)N2`: the Potency entry is “inactive”.
As to `CN1CCN(C(=O)C(C)(C)Oc2nn(Cc3cccc(Cl)c3)c3ccccc23)CC1`, the Potency was 15.8 µM (active).
`COCc1ccc2c(c1)c(OC(C)(C)C(=O)N1CCN(C)CC1)nn2Cc1cccnc1`: the Potency entry is “inactive”.
Take `Cc1cc(-c2cn(C)c(=O)n3cc(COc4ccccc4)nc23)ccn1`: the Potency was 25.1 µM (active).
The same measure for `CC1(C)C[C@H](NC(=O)c2ccc(C#N)cc2)[C@@]2(CCC(=O)NCCc3c[nH]c4ccccc34)CC[C@](C)(O)C[C@@H]12`: “inactive”.
For `COc1ccc(-c2noc([C@@H]3CCCN3C(=O)CCc3ccccc3)n2)cc1`, the Potency result is “inactive”.
The same measure for `CN1CCCCCC(O)c2cc(C(=O)NCc3ccc(F)cc3)ccc21` (centres undefined): “inactive”; for `COc1ccc(-c2noc([C@@H]3CCCN3C(=O)Cc3ccccc3Cl)n2)cc1`: “inactive”; for `O=C(NCc1ccc(Cl)cc1)c1cccn2nccc12`: “inactive”.
As for `COc1ccc(CN2CCc3nc(C(=O)N4CCOCC4)oc3CC2)cc1OC`, the Potency result is “inactive”.
As to `CCc1nc(-c2c3n(c(=O)n(CCc4ccc(OC)cc4)c2=O)CCCC3)no1`, the Potency result was “inactive”.
Consider `Cc1cccc(CN2CCc3nc(C(=O)Nc4ccc(Cl)cc4)oc3CC2)c1`, for which the Potency was 8.91 µM (active).
Regarding `CN(C)C(=O)C1CN(C(=O)Nc2ccc(F)cc2F)CC12CCOCC2` (centres undefined), the Potency entry is “inactive”.
For the compound `O=C(Cc1c[nH]c2ncc(-c3ccccc3F)cc12)N1CCOCC1`, the Potency is 25.1 µM (active).
Take `Cc1cc(C(=O)N2CCC3(CC2)CC(C(=O)N2CCOCC2)N(C)C3)nn1C` (centres undefined): the Potency result was “inactive”.
The same measure for `COc1cc(NC(=O)Cn2c(N3CCc4ccccc4C3)nc(C)cc2=O)cc(OC)c1`: “inactive”.
As for `O=C(NCCOc1ccccc1)c1nc2c(o1)CCN(CC1CCCCC1)CC2`, the Potency entry was “inactive”.
Consider `COc1ccc(-c2noc(CC3CCN(C(=O)Cc4ccc(C)cc4)CC3)n2)cc1`, for which the Potency was 15.8 µM (active).
